# D1 PAM: potentiators of human D1 dopamine receptor; hit rate 0.036% among 360,000; potentiation, % at 10 µM; P21728; HEK293 TREx D1 cells, calcium flux, dopamine EC20 potentiation; in the data active = potentiation above about 30%; note: 0% is about no effect
# Target sequence (P21728 whole entry, looked up): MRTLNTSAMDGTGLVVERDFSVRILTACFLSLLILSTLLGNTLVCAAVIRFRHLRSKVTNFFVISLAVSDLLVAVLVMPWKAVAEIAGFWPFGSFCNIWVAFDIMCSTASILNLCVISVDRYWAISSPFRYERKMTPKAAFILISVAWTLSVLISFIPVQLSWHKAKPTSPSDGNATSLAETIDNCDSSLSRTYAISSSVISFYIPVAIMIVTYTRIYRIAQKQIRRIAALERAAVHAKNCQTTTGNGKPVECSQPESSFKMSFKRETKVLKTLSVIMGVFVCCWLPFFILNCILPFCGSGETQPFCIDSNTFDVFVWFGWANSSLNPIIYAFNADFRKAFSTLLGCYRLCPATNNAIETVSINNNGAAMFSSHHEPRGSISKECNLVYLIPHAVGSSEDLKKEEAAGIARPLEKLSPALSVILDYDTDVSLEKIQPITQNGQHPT
# D3 antag: D3 dopamine receptor (human) antagonism; D3R cells, DiscoveRx beta-arrestin luminescence, antagonist mode; hits give low values; max response, negative = inhibition, %; hit rate 2.5% among 360,000; AID 652054; in the data active = max response below about -50%; note: % is set by controls: 0 for no effect and ±100 for the full control effect
#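 Cells plated overnight at 1500 cells/well, then exposed to library compounds with dopamine controls for 90 minutes at 37 degrees C. DiscoveRx reagent added for 30–60 minutes at room temperature; luminescence read, quantitative HTS format.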
# DRD3 agonist: D3 dopamine receptor (human) agonism. P35462. D3R DiscoveRx beta-arrestin cells, luminescence, 90 min. max activation, %. hit rate 0.58% among 410,000; in the data active = max activation above about 30%; note: 0% is about no effect
#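 Agonist mode: compounds and dopamine controls were applied to plated cells for 90 min at 37 degrees C after an overnight attachment at 1500 cells/well. Luminescent read-out followed 30 - 60 minutes at room temperature with DiscoveRx detection reagent.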
# D1 antagonist: blocks dopamine activation of the human D1 receptor | HEK293 TREx D1 cells, calcium flux, dopamine EC80; hits give low values | activity change, negative = inhibition, % at 10 µM | hit rate 3.2% among 360,000 | AID 504652; in the data active = activity change below about -30%; note: % is set by controls: 0 for no effect and ±100 for the full control effect
#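 Compound effects on dopamine-evoked calcium signalling were measured in tetracycline-induced HEK293 Trex D1 cells. Dopamine at EC80 followed a 180 s compound pre-read, and fluorescence was tracked kinetically for 180 s more.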
# D1 agonist: activates the human D1 dopamine receptor; hit rate 1% among 360,000; HEK293 T-REx D1 cells, calcium flux, agonist mode; AID 504660; P21728; activation, % at 2 µM; in the data active = activation above about 30%; note: 0% is about no effect
#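 Inducible HEK293 T-REx D1 cells, force-coupled to calcium signalling, were plated at 4000 cells/well with tetracycline and held overnight at 30 C. After no-wash calcium dye loading, compound-evoked calcium rise over 180 s flagged agonists.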
# * = called active by the depositor; ? = inconclusive; . = not tested or not shown; ! = repeats disagree. Most compounds without a hit are left out; they make up all but 6% or so of the library.
SMILES,D1 PAM,D3 antag,DRD3 agonist,D1 antagonist,D1 agonist
Oc1ccc(Nc2nc(-c3ccc(Cl)cc3)nc3ccccc23)cc1,-5,.,2,-34*,4
O=C(CSc1ccc2nnc(-c3ccccn3)n2n1)Nc1ccccc1,3,-21,-5,2,5
O=C(N/N=C/c1c(O)ccc2ccccc12)c1ccc(Br)o1,23,-14,0,-2,97*
Cc1ccc(NS(=O)(=O)c2ccc(C(=O)NCC(c3ccco3)N(C)C)cc2)cc1 (centres undefined),-7,8,-9,-31*,53*
CCN(CC)CCNC(=O)C12CC3CC(CC(C3)C1)C2,-6,-63*,-9,-9,2
CCOC(=O)c1cc(-c2ccc(F)cc2)n(CCC(=O)NCCc2ccc(C)cc2)c1C,-7,.,-13,-1,9
Cc1ccc(N=C2C(=O)Nc3ccccc32)cc1C,5,5,-6,-2,2
CCC(=O)Nc1nnc(S(=O)(=O)N(C)Cc2ccccc2)s1,1,.,-9,7,3
CCCCC[C@@H](C)N1C[C@@H](COCc2ccccc2)Oc2cc(N3CCC[C@H]3COC)ccc2S1(=O)=O,.,6,-4,.,.
CCOC(=O)c1ccc(-c2csc(NC(=O)CN3CCC(C)CC3)n2)cc1,-5,-3,6,5,3
COC(=O)c1ccc(Cn2ncc3c4sc(C)cc4n(C)c3c2=O)cc1,-3,.,.,0,6
CCCCC(CC)COC(=O)C(C#N)=C(c1ccccc1)c1ccccc1 (centres undefined),0,-74*,-93,.,4
O=C(Cc1ccc(Cl)cc1)OCc1nnc(-c2ccccc2)o1,-4,-11,1,11,1
C#CCOCCOCCOCCNc1nc(N2CCN(C(=O)CCCCCCCCCCNC(=O)[C@@H](CCC(=O)O)n3cc(CCCCCN)nn3)CC2)nc(N2CCN(C(=O)CCCCCCCCCCNC(=O)[C@H](CCCCN)n3cc(C[C@@H](C)CC)nn3)CC2)n1,44*,?,3,67,65*
O=C(CN1C(=O)COc2ccc(S(=O)(=O)N3CCOCC3)cc21)N1CCN(c2ccc(Cl)cc2)CC1,-1,.,4,1,2
Cc1ccccc1N1CCN(Cc2c[nH]c3ccccc23)CC1,-7,-86*,-26,-2,19
CC(=O)Nc1ccc(NC(=O)CCc2c(C)nc3c(c(C)nn3-c3ccc(C)cc3)c2C)cc1,-3,.,-12,13,3
Cc1ccc(C(=O)C2CCN(CC(=O)NC3CCCC3)CC2)cc1,-11,-15,-19,7,0
CCCc1cc(N2CCN(c3ccc(OC)cc3)CC2)n2cnnc2n1,-2,.,19,-33*,5
Cc1cc(C(=O)CSc2cccc[n+]2[O-])c(C)n1-c1ccc(OC(F)F)cc1,-8,12,6,-40*,8
Cc1ccc(-n2c(O)c(/C=N/n3cnnc3)c3ccccc3c2=O)cc1,0,-109*!,7,10,2
COC(=O)c1cc(NC(=O)c2cccc(C(F)(F)F)c2)c(=O)oc1C,-5,4,4,-15,1
CCOC1=C2[C@@H](CN(S(=O)(=O)c3ccccc3C)[C@H]2c2ccc(Cl)cc2)[C@H]2C(=O)NC(=O)[C@H]2C1,.,-72*,-1,.,.
CCCc1nc2ccccc2c(C(=O)OCC(=O)N2CCc3ccccc32)c1CC,-6,83,70*,-19,2
Cc1ccc(S(=O)(=O)N2CCOCC2)cc1C(=O)OCc1nnc(-c2ccccc2)o1,-8,0,16,-13,0
SMILES,D1 PAM,D3 antag,DRD3 agonist,D1 antagonist,D1 agonist
Cc1ccc(C)c(OC(=O)c2cccc(S(=O)(=O)N3CCN(C)CC3)c2)c1,10,0,-8,0,3
CCCCc1ccc(C2C(C#N)=C(N)SC(N)=C2C#N)s1,-9,.,.,-67*,63*
Cc1cc2oc(C(=O)Nc3cccc(-c4nc5ccccc5o4)c3)c(C)c2cc1C,-1,.,-5,-4,54*
COc1ccc(C)cc1NC(=O)COC(=O)c1ccc(OCc2ccc(Cl)cc2Cl)c(OC)c1,-3,9,1,-50*,1
CN1CCN(C2=C(Cl)C(=O)c3ccccc3C2=O)CC1,.,?,-20,.,.
O=[N+]([O-])c1ccc(NC2CCN(Cc3ccccc3)CC2)c([N+](=O)[O-])c1,-6,-62*,-4,16,4
COc1ccc(-c2csc(/C(C#N)=C/Nc3ccc4c(c3)OCCO4)n2)cc1,1,-2,-3,7,3
CCCN1CCC(NCc2cn(C)nc2-c2ccc(Oc3ccccc3)cc2)CC1,-1,-14,2,-10,30*
COC(=O)C1=CN(Cc2ccccc2)C=C(C(=O)OC)C1c1cc(F)ccc1F,1,?,-11,3,5
Cc1ccc(/C=C/c2onc(C)c2S(=O)(=O)N2CCC(C(=O)NCc3ccc(Cl)cc3)CC2)cc1,0,.,-5,-5,6
CC(=O)C1=C(S(=O)(=O)c2ccc(C)cc2)CS(=O)(=O)C1,-2,-67*,-7,-17,4
CC(C)C(=O)N1CCC1(C)C(=O)NS(=O)(=O)c1cccs1 (centres undefined),.,-63*,-9,.,.
CCC(/C=N/NC(=O)c1ccccc1F)CC,-9,2,2,-37*,4
COc1ccc(-c2ccc(SCC(=O)N3CCOCC3)nn2)cc1,-14,?,7,-31*,7
O=C(Cc1ccccc1)N[C@@H]1c2ccccc2CC[C@@H]1OCc1ccccc1,.,-90*,-20,.,.
CC(C)(CNC(=O)CCC1CCCC1)CNC(=O)CCC1CCCC1,1,-4,-6,0,2
O=[N+]([O-])c1ccc(N/N=C/c2c[nH]c3ccccc23)c(S(=O)(=O)Nc2ccc(Cl)cc2)c1,-7,?,-15,-25,45*
Cn1c(N)c(C(=O)COC(=O)/C=C/c2cccc(Br)c2)c(=O)n(C)c1=O,-1,8,-2,-33*,5
CC1(C)OC(=O)C2(Cc3c(F)cccc3N3CCCC32)C(=O)O1 (centres undefined),5,.,.,-22,2
CC(=O)OCc1c(C(F)(F)F)nn(C)c1Oc1cccc(C(F)(F)F)c1,-12,24,0,-35*,18
CCOc1ccccc1NC(=O)CC(c1ccc(F)cc1)N1Cc2ccccc2C1=O (centres undefined),-2,.,-13,-5,8
O=C(NCc1ccccn1)c1cc(-c2ccccc2Cl)nc2ccccc12,0,8,3,-32*,1
Cc1cc(OC(C)C(=O)Nc2ccccc2C(=O)N2CCCC2)ccc1Cl (centres undefined),-1,8,2,6,-1
Cc1ccc(C)c(NC2=C(Cl)C(=O)OC2OC(=O)c2ccco2)c1 (centres undefined),-5,-3,2,-14,19
O=C(CSC(=S)N1CCCC1)N(Cc1nnc(-c2ccccc2Cl)o1)C1CC1,.,6,2,-67*,5
CCOC(=O)CCCCCC(=O)Nc1ccc2c(c1)C(=O)N([C@H](C)CO)C[C@@H](C)[C@H](CN(C)S(=O)(=O)c1cn(C)cn1)O2,.,23,47*,.,.

# Screens (PubChem BioAssay)
